Most compounds without a hit are left out; they make up all but 19% or so of the library.
IL1B secr inh: inflammasome signaling inhibition, IL-1 beta readout; activity change, % at 57.5 µM; 360,000 compounds, 4.7% hits; THP-1 LPS/ATP IL-1B secretion, AlphaLISA, 16 h; hits give low values; in the data active = activity change below about -50%; inconclusive = mostly about -30% to -49%
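THP-1 cells pretreated 1 hr with compounds (up to 57.5 uM final), then stimulated with LPS (250 ng/mL final) plus ATP (1.25 mM final); secreted IL-1B measured by AlphaLISA after 16 hr, decreased signal indicating inhibition.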
HT1080 IDH1KD tx: HT-1080 IDH1 knockdown cell toxicity (counter line); 360,000 compounds, 2% hits; Potency, µM (top dose mostly 46.1 µM), usual class: cytotoxic; HT-1080 IDH1 knockdown viability, ATP luminescence, 48 h
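Knockdown cells (IDH1KD HT-1080) received compounds 2 h after plating at 750 cells/well and were kept 48 h at 37 °C in 5% FBS RPMI. A CellTiter-Glo luminescence read gave % activity for curve fitting.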
TDP1 cell CPT: DT40-hTDP1 cell growth loss with CPT. chicken DT40 Tdp1-/-;hTDP1 cells + 20 nM CPT, ATP luminescence, 48 h. 420,000 compounds, 12% hits. Potency, µM (highest dose often 46.2 µM), usual class: inhibitors; also: nearly all actives have a fitted effect of over 55% in size
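Cell growth measured by CellTiter-Glo luminescence after a minimum 48 h, 37 C compound exposure with 20 nM CPT in Tdp1-knockout DT40 cells stably expressing hTDP1, seeded 400/well; qHTS titration format.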
HT1080NT lethal: kills 2HG-producing HT-1080-NT fibrosarcoma cells; 360,000 compounds, 1.6% hits; HT-1080-NT fibrosarcoma viability, CellTiter-Glo ATP luminescence, 48 h; Potency, µM (top dose mostly 46.1 µM), hits mostly cytotoxic; AID 686970;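 also: NT is the 2HG producing partner of a matched IDH1 knockdown line; nearly all actives have a fitted effect of over 55% in size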
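Fibrosarcoma NT cells, 750 per well in 5% FBS RPMI, were exposed to compound for 48 hours. Viability: CellTiter-Glo luminescence.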
TDP1 cell noCPT: qHTS for Inhibitors of human tyrosyl-DNA phosphodiesterase 1 (TDP1): qHTS in cells in absence of CPT; DT40 Tdp1-/- hTDP1 cells, no CPT, ATP luminescence, 48 h; Potency, µM (titrated, usually from 46.2 µM), actives largely listed as inhibitors; 420,000 compounds, 15% hits; also: nearly all actives have a fitted effect of over 55% in size
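Chicken DT40 Tdp1-/- cells complemented with human TDP1, screened without camptothecin (DMSO vehicle only), 400 cells/well. Compounds pin-transferred, cells incubated at 37 °C for at least 48 hr. Growth read as ATP-dependent luminescence (CellTiter-Glo, 30 min at RT).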
Hits are given with their value; 0 = inactive; ? = inconclusive; - = no result shown. Unless noted, calls follow the shape of the dose curve; as a rule, active = well fitted curve in the direction sought with a large enough effect; inconclusive = small, poorly fitted or top-dose-only effect, or another doubt; inactive = no such curve, though single readings can be large; an effect the other way counts as inactive or inconclusive.

SMILES	IL1B secr inh	HT1080 IDH1KD tx	TDP1 cell CPT	HT1080NT lethal	TDP1 cell noCPT
COc1cc(-c2ccc3oc(-c4cccc(C)c4)c(C#CC4(O)CCCCC4)c3c2)cc(OC)c1OC	-63	0	16µM	0	16µM
CCc1c(C2(O)CCCCC2)[nH]c2ccc(C#N)cc12	0	0	?	0	?
COc1cc(C(=O)Nc2nnc(Cc3ccccc3)s2)cc(OC)c1OC	0	10µM	0	?	?
CC(NC(=O)c1cccc(Cl)c1)C1CC2CCC1C2 (stereo unspecified)	0	0	0	0	0
Cc1cc(=O)[nH]c2c1c(C)nn2C1CCOC(C)(C)C1 (stereo unspecified)	0	0	0	0	0
CCOCCCNC(=O)c1cc2c(=O)[nH]c3ccccc3c2n1C	-	-	0	-	0
CC(C)(C)CC(C)(C)NC(=S)Nc1ccc(S(=O)(=O)N2CCOCC2)cc1	-71	?	?	?	?
COc1cc(CSc2nnnn2-c2ccc(C)cc2)cc(OC)c1OC	-77	0	5.8µM	?	5µM
CN(Cc1ccno1)C(=O)CC1C(=O)NCCN1CC(c1ccccc1)c1ccccc1 (stereo unspecified)	0	0	0	0	0
CC1=C(C(=O)N(C(C)C)C(C)C)CC(CC(=O)NC2CCCCC2)C(=O)N1Cc1ccc(C(C)(C)C)cc1 (stereo unspecified)	0	?	15µM	?	21µM
CCCCC(=O)Nc1ccc2nc(SCC(=O)N3CCc4ccccc43)sc2c1	-	-	15µM	-	5.8µM
CC1C(=O)N2CCCc3cc(NS(=O)(=O)c4ccccc4)cc1c32 (stereo unspecified)	0	0	0	0	0
NC(=O)c1ccc(N=Cc2ccc([N+](=O)[O-])s2)cc1	-108	0	5.2µM	?	3.3µM
CCOc1ccc(-n2c(-c3ccccc3)c[n+]3c2CCCCC3)cc1	-56	13µM	0.15µM	?	0.029µM
O=C(/C=C\c1ccccc1)NCC(=O)N/N=C/c1ccc(O)cc1O	0	?	21µM	?	8.2µM
COCC(C)n1c(C)cc(C(=O)COc2ccc(S(=O)(=O)N3CCOCC3)cc2Cl)c1C (stereo unspecified)	0	0	21µM	0	?
O=c1cc(C(F)(F)F)[nH]c2ccc(C(F)(F)F)cc12	?	?	7.31µM	?	0.731µM
CC1(C)OC(=O)C2(Cc3cc(C(F)(F)F)ccc3N3CCCCC32)C(=O)O1 (stereo unspecified)	-	-	0	-	0
COC(=O)C(Cc1ccccc1)NC(=S)NC(=O)c1ccccc1 (stereo unspecified)	0	0	?	0	18µM
CCN(C(=O)c1cc(Cl)ccc1Cl)C1CCS(=O)(=O)C1 (stereo unspecified)	0	0	0	0	0
O=[N+]([O-])c1ccc(N2CCCC2)nc1	-	0	0	0	0
CN1CCN(C(CNC(=O)Nc2ccc(Cl)cc2)c2ccc(F)cc2)CC1 (stereo unspecified)	?	0	?	0	?
Cc1ccccc1CC1SC(N)=NC1=O (stereo unspecified)	0	0	0	0	0
CCC(C)NC(=O)c1ccc2nc(-c3cccs3)c(-c3cccs3)nc2c1 (stereo unspecified)	-	-	10µM	-	13µM
Cc1ccc(NC(=S)N2CCC(N(C)CC3CCCO3)CC2)c(C)c1 (stereo unspecified)	0	0	0	0	0
CCOC(=O)c1nnn(-c2nonc2N)c1COc1ccccc1	0	0	0	0	0
Cc1cc(C)c(C#N)c(SCC(=O)Nc2c(C)n(C)n(-c3ccccc3)c2=O)n1	0	0	0	0	0
CSc1ccc(CCNC(=O)c2ccc3c(Cl)c4c(nc3c2)CCCC4)cc1	-	-	?	-	23.1µM
COc1ccc(CNC(=O)C(c2ccco2)N(C(=O)c2snc(C(N)=O)c2N)c2ccccc2OC)cc1 (stereo unspecified)	?	0	0	0	?
Cc1ccc(Cl)cc1N1CCN(S(=O)(=O)c2c(C(=O)N3CCOCC3)c(C)n(C)c2C)CC1	0	0	?	0	?

Compound activity (PubChem)
